A selection: hits, their analogues and other compounds. The true share with any hit is near 0.9%.
B2AR arrestin = recruits beta-arrestin to the human beta2-adrenergic receptor | P07550 | beta-arrestin recruitment to beta2AR, cell-based reporter | Potency, µM (series often up to 46.1 µM), without a hit: top-dose activation, hits mostly activators | 330,000 tested, 0.02% active;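 further: potency means the concentration at half of the fitted maximal effect; 0% = DMSO controls and full agonism = EC100 isoproterenol or metaproterenol; nearly all actives have a fitted effect of over 65% in size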
Target sequence (P07550 whole entry, looked up): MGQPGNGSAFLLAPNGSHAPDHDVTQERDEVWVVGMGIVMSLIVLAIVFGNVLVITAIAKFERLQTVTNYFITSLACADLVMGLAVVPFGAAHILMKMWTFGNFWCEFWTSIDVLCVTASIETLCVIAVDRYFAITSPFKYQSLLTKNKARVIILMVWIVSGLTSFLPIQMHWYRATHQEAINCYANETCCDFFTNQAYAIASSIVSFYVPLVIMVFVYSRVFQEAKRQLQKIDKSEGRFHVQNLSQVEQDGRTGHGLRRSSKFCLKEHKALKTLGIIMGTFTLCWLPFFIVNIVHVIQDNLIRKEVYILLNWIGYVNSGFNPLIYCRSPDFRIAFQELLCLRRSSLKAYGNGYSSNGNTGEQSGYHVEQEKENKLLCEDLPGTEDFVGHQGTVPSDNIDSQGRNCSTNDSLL
L3MBTL1 inh = L3MBTL1 (human) inhibition | Q9Y468 | AlphaScreen L3MBTL1–H3K9me1 peptide binding | Potency, µM (doses to about 57.1 µM), for the others: top-dose activity, negative = inhibition, actives largely listed as inhibitors | 230,000 tested, 0.66% active | AID 485360; further: potency means the concentration at half of the fitted maximal effect; nearly all actives have a fitted effect of over 60% in size
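AlphaScreen proximity signal between nickel-chelate acceptor and streptavidin donor beads (final 10 ug/mL) reports binding of 50 nM L3MBTL1 to 75 nM biotin-H3 K9me1 peptide; complex incubated with compounds 30 min at room temperature; cefsulodin titration as control.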
Eya2 inh = inhibitors of human Eya2 phosphatase activity | O00167 | recombinant Eya2, OMFP fluorescence dephosphorylation (OMFP is methylfluorescein phosphate) | Potency, µM (top dose mostly 76.9 µM), for inactives: top-dose activity, negative = inhibition, usual class: inhibitors | 330,000 tested, 0.006% active | AID 488837; further: potency means the concentration at half of the fitted maximal effect
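Eya2 (0.2 uM) preincubated 10 min at ambient with compound, then OMFP substrate added at 50 uM; 10 min reaction in 50 mM HEPES pH 7.5, 50 mM NaCl, 5 uM MgCl2, 0.05% BSA, 1 mM DTT. Fluorescence read at Ex 485/Em 525 nm.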
CtBP-E1A inh = inhibitors of CtBP/E1A interaction; AlphaScreen GST-E1A/His-CtBP binding, 1536-well; active compounds read low; activity change, % (concentration not given with the values); 340,000 tested, 0.49% active; AID 651724; in the data active means activity change below about -65%; inconclusive means mostly about -30% to -63%
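Homogeneous bead-based format: GST-tagged E1A captured on glutathione donor beads, His-tagged CtBP on nickel acceptor beads; compounds precede bead addition by 2 h at 37 °C.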
Six1-Eya2 inh = blocks human Six1 binding to Eya2; Q15475+O00167; AlphaScreen GST-Six1/His-Eya2 binding, biochemical; active compounds read low; activity change, % (no concentration beside the values); 360,000 tested, 0.56% active; in the data active means activity change below about -65%; inconclusive means mostly about -30% to -63%
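Compounds are tested against tagged Six1 and Eya2 proteins bridged by glutathione donor and nickel acceptor beads; after a one-hour incubation at 37 °C without light, AlphaScreen emission is recorded.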
Numbers without * were called inactive; ? = inconclusive; . = no result given. Unless noted, the call rests on the fitted dose curve; in most records, active means well fitted curve in the direction sought with a large enough effect; inconclusive means small, poorly fitted or top-dose-only effect, or another doubt; inactive means no such curve, though single readings can be large; an effect the other way counts as inactive or inconclusive. Unless noted, on the % scale 0 is the no-effect control and ±100 the full control effect.

SMILES	B2AR arrestin	L3MBTL1 inh	Eya2 inh	CtBP-E1A inh	Six1-Eya2 inh
O=c1nccc(N/N=C/c2ccccc2O)[nH]1	1%	.	-9%	-92*	-75*
COc1ccc(Cl)cc1C(Nc1cccnc1)c1ccc2cccnc2c1O (stereo unspecified)	?	-15%	-8%	-67*	?
COc1ccc(CC(N)c2csc(NC(=O)Nc3ccc(OC)cc3)n2)cc1 (stereo unspecified)	.	.	.	-29	-25
COc1cccc(/C=N/NC(=O)c2nc(-c3ccccc3)cc(-c3ccccc3)n2)c1O	0%	5%	-4%	-6	-3
O=C(CNC(=O)COc1ccccc1)NCc1cccnc1	0%	.	4%	10	-1
CCc1nc2c(OCc3ccccc3C)cccn2c1N(C)C(=O)c1ccc(C)cc1	.	.	.	-5	-4
CC(=O)Nc1ccc(S(=O)(=O)N2CCC(C(=O)NC3CCCC3)CC2)cc1	0%	.	7%	6	5
CC(C)OC(=O)C(C(=O)C(F)(F)F)c1cc(NS(=O)(=O)c2ccc3ccccc3c2)c2ccccc2c1O (stereo unspecified)	15%	-12%	-7%	-68*	?
O=C(NCc1ccccc1Cl)[C@H]1CCCN1C(=O)[C@H]1CCCN1C(=O)c1ccccc1	.	.	.	2	-7
Cc1cccc(-n2ncc3c2CCCC3NC(=O)Cc2c(C)noc2C)c1C (stereo unspecified)	-1%	.	-2%	1	0
COc1ccc(-n2sc3c(c2=S)-c2cc(OC)ccc2NC3(C)C)cc1	0%	32µM*	4%	-2	-17
CC(=O)NC(c1cccs1)c1cc([N+](=O)[O-])c2cccnc2c1O (stereo unspecified)	0%	10µM*	0%	-87*	-89*
COc1cc2nc(=S)n(CCCN3CCOCC3)c(N)c2cc1OC	0%	-23%	12%	-88*	-85*
COc1cc(/C=C(\C#N)c2[nH]nc(N)c2C#N)cc(OC)c1O	0%	.	21%	-67*	?
CCOc1ccc(N=Nc2cc(C(C)C)ccc2O)cc1	-1%	28µM*	4%	?	?
Cc1ccc(S(=O)(=O)/N=C2/NC(=O)/C(=C\c3ccccc3)S2)cc1	-1%	-7%	13%	-2	-7
O=C(N/N=C/c1cccc([N+](=O)[O-])c1O)c1cccs1	0%	?	-6%	7	-91*
CCC(C)c1c(NS(=O)(=O)c2ccc(C)cc2)o[nH]c1=O (stereo unspecified)	.	.	.	6	1
O=C(O)C1C2CCC(C2)C1C(=O)NCc1ccco1 (stereo unspecified)	0%	-3%	-9%	-1	0
O=C(N/N=C/c1cc(Cl)cc([N+](=O)[O-])c1O)c1cccc(S(=O)(=O)N2CCOCC2)c1	0%	?	6%	-87*	-91*
O=S1(=O)N[C@H](c2ccccc2)C[C@H](c2ccc(C(F)(F)F)cc2)O1	-1%	9%	-3%	-2	2
CCCCCCCCC(c1nc2ccccc2[nH]1)N1CCN=C(c2ccccc2)C1=O (stereo unspecified)	.	.	.	-1	3
COc1cc(NC(=O)c2cccs2)c(OC)cc1NC(=O)CCC(=O)Nc1cccc2ncccc12	-1%	-4%	-16%	-87*	-82*
O=C(NCC1CC1)c1cc([N+](=O)[O-])cc([N+](=O)[O-])c1	0%	.	-11%	5	2
CCOc1ccc(/C=N/Nc2cc(N3CCOCC3)ncn2)c(O)c1	.	.	.	?	-71*
SMILES	B2AR arrestin	L3MBTL1 inh	Eya2 inh	CtBP-E1A inh	Six1-Eya2 inh
O=C(Nc1ccccc1C(F)(F)F)c1ncn[nH]1	0%	.	2%	-88*	-74*
CCN=c1scc(-c2cccs2)n1/N=C/c1cc(OC)ccc1O	0%	-7%	1%	?	?
COc1ccc2cc(C(=O)N3CCN(Cc4ccc5c(c4)OCO5)CC3)[nH]c2c1	-1%	.	-1%	-97*	16
C/C(=N\NC(=O)c1cc2ccccc2cc1O)c1ccccn1	0%	.	-4%	-21	-23
COc1ccc(O)c(/C=N/NC(=O)c2cc(=O)[nH]c3ccccc23)c1	0%	?	-9%	?	-92*
Cc1c(CC(=O)N[C@@H](C)C(=O)O)c(=O)oc2c(C)c3occ(-c4ccccc4)c3cc12	-1%	.	6%	-83*	-65*
O=[N+]([O-])c1ccc(/C=N/NC2=NS(=O)(=O)c3ccccc32)cc1	0%	-5%	-3%	-5	1
CC(C)c1ccc2[nH]c3c(c2c1)[C@@H]1CCN2C(=O)CCC[C@H](C3)[C@H]12	-1%	-4%	-2%	-5	-11
O=C(NCc1ccccc1Cl)[C@H]1CCCN1C(=O)[C@H]1CCCN1C(=O)c1cccc2ccccc12	.	.	.	4	-6

From PubChem
